The values below come from PubChem BioAssay.

The test system of assay [1] is transactivating tegument protein VP16 (Human herpesvirus 1). Put plainly: VP16 transactivation reporter inhibitors, counter-screen for SRC2 inhibitor project, cell-based, luminescence, single concentration (AID 652007). The settings on record: cell-based VP16 transactivation luciferase reporter, at 8.9 µM, stronger effect = higher value. (A counterscreen serves to expose hits that act by an unwanted route or on another target.)

The target of assay [2] is Nuclear receptor coactivator 2 (Homo sapiens) (UniProt Q15596). Kind of assay: SRC2 coactivator transcriptional activity inhibitors, confirmation, cell-based, luminescence, HEK293, triplicate (AID 652008;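 active = mean inhibition above 46.5%, the solvent-only control mean plus 3 SD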;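 note: 0% = DMSO-treated cells and 100% = Gossypol at 36 µM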). The settings on record: HEK293 GAL4-SRC2 luciferase reporter, at 8.9 µM, stronger effect = higher value. (In general: Reporter assays use an easily measured gene product as a stand-in for the process of interest.)

Unmarked numbers belong to inactive results. Cut-off read from the data, not from the text of the source, unless noted: active = inhibition above about 36%; inactive = the rest.

One may read the inhibition as the change of the read-out against control, counted positive when it falls.

Sequence of Nuclear receptor coactivator 2 (Homo sapiens) (Q15596 whole entry, looked up, the tested form may be a part): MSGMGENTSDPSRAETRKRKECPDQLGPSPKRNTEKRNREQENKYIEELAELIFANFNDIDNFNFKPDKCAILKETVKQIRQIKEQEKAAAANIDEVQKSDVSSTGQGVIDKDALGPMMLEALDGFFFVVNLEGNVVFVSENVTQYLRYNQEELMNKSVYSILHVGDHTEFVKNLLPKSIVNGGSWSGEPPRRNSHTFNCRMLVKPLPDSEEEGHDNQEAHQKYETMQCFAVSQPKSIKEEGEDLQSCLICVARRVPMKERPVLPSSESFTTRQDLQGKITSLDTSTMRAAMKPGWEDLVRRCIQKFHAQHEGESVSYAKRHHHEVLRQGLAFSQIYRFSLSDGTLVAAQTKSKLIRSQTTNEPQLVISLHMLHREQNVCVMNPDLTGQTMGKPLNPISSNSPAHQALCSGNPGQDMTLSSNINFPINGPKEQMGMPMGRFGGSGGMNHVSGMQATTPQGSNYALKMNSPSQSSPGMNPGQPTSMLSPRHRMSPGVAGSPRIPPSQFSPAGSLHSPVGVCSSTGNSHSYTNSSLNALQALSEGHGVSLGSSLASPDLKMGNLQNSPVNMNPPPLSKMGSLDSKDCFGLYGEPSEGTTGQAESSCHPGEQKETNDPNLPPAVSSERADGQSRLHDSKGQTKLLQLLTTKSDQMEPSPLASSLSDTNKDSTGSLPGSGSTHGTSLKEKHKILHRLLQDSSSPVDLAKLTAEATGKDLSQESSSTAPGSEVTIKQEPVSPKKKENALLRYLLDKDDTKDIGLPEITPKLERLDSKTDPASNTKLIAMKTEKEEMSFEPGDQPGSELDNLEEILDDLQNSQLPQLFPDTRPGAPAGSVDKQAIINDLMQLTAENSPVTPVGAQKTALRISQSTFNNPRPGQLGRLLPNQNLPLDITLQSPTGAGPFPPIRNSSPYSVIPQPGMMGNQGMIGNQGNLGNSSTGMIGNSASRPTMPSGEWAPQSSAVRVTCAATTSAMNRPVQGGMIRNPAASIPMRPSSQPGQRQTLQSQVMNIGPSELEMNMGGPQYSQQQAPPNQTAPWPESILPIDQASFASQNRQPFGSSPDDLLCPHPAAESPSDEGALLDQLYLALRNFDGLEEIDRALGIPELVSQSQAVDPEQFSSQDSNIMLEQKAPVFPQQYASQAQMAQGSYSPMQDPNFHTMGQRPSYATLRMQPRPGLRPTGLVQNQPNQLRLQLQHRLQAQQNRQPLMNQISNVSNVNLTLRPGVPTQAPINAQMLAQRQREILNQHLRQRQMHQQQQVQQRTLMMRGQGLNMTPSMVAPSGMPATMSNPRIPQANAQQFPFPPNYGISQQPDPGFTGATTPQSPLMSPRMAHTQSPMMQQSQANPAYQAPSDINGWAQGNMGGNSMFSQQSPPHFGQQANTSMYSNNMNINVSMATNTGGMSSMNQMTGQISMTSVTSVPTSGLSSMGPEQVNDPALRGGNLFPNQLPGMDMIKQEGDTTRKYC

As to `C=CCn1nc(C(=O)N2CCOCC2)cc1-c1sc(NC(=O)c2ccccc2)nc1C`, the inhibition is -15.6% in assay [1] and 24.6% in assay [2].

Consider `CCc1ccc(C(=O)Nc2nc3ccccc3[nH]2)cc1`, for which the values for the inhibition in assay [1] and in assay [2] were -1% and 45.8%, respectively.

For `CCOC(=O)COc1ccc(S(=O)(=O)N2CCN(c3ccc(OC)cc3)CC2)cc1`, the inhibition in assay [1] was 3.67%; in assay [2], -1.53%.

As for `CC(=O)NCCOc1nc(N2CCCCC2)nc(N2CCCCC2)n1`, the figures for the inhibition in assay [1] and in assay [2] were 0.94% and 12.1%, respectively.

Turning to `Cc1ccc2sc(N(CCCN(C)C)C(=O)CN3C(=O)c4ccccc4C3=O)nc2c1C`, the inhibition in assay [1] was -2.35%; in assay [2] it was 3.74%.

Regarding `Cc1nc2cc(-c3ccccc3)sc2c(=O)n1N`, the values for the inhibition in assay [1] and in assay [2] were 22.3% and 45%, respectively.

On to `COC(=O)[C@]12C[C@H](CC(=O)N3CCCC3)C(=O)N(CCC3=CCCCC3)C1=C[C@H](C(C)C)O[C@@H]2C1CC1`, for which the inhibition is -0.66% in assay [1] and -19.4% in assay [2].

Regarding `O=C(COc1ccc2c(c1)CCC2)Nc1ccccn1`, the values for the inhibition in assay [1] and in assay [2] were 2.76% and 41%, respectively.

For the compound `CCOc1ccccc1N1CCN(C(=O)c2cc(-c3cc(OC)ccc3OC)nc3ccccc23)CC1`, the inhibition in assay [1] is -6.34%; in assay [2], 14.4%.

`Nn1c(SCC(=O)Nc2cc(C(F)(F)F)ccc2Cl)nncc1=O`: the inhibition in assay [1] was 3.78%; in assay [2], -1.26%.

Take `COc1ccc(NC(=O)C2(C)Cc3c(-c4cccc(C(F)(F)F)c4)ccnc3O2)cn1` (centres undefined): the inhibition in assay [1] is -0.87%; in assay [2] it was -0.12%.

With `COc1ccccc1-c1cn[nH]c1-c1ccc(O)cc1O`, the figures for the inhibition in assay [1] and in assay [2] were 1.82% and 11.9%, respectively.
